The structures appear in SMILES notation. About 240 (18%) of roughly 1,300 compounds were called active. About 8% were inconclusive and are not listed. The rule behind the calls is not given here. Only a sample is shown. Entries with a potency or affinity are not part of this list.

The nature of this assay: toxicity to human hepatoma HepG2 cells – cell-based, cherry-picked samples, cytotoxicity control, dose response (AID 1159577).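 Note: 0% = neutral control wells and -100% = positive control wells.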 The settings on record: HepG2 cytotoxicity counterscreen, plate reader; series mostly up to 19.5 µM; activity change, negative = cytotoxicity: at the top concentration.
Take `COc1ccc2c3c([nH]c2c1)[C@@H](CO)N(Cc1ccccc1)CC31CCN(C(=O)c2cccnc2)CC1`: the “activity change, negative = cytotoxicity” value was 1% (inactive).
In the case of `CS(=O)(=O)N1[C@H](C#N)[C@H](c2ccccc2-c2ccccc2)[C@H]1CO`, the “activity change, negative = cytotoxicity” value was -3.69% [at 18 µM] (inactive).
In the case of `Cc1ccc(S(=O)(=O)N(C)C[C@H]2Oc3ccc(NC(=O)c4ccncc4)cc3C(=O)N([C@@H](C)CO)C[C@@H]2C)cc1`, the “activity change, negative = cytotoxicity” value was 0.724% [at 21 µM] (inactive).
Turning to `CO[C@H]1CN(C)C(=O)c2cc(NC(C)=O)ccc2OC[C@H](C)N(Cc2ccncc2)C[C@@H]1C`, the “activity change, negative = cytotoxicity” value is 9.85% (inactive).
In the case of `N#Cc1ccc(-c2ccc(C3[C@@H]4CN(C(=O)C5CC5)C[C@H]3N4)cc2)cc1` (stereo not given in full), the “activity change, negative = cytotoxicity” value was 5.83% (inactive).
With `C[C@H]1CN([C@@H](C)CO)C(=O)c2ccccc2-c2ccccc2CO[C@@H]1CN(C)C(=O)Nc1ccc(-c2ccccc2)cc1`, the “activity change, negative = cytotoxicity” value is -2.44% (inactive).
Take `COc1ccc2c3c([nH]c2c1)[C@@H](CO)N(Cc1ccccc1F)CC31CCN(C(=O)C2CCOCC2)CC1`: the “activity change, negative = cytotoxicity” value is -8.2% (inactive).
With `Cc1ccc(S(=O)(=O)N(C)C[C@@H]2OCc3ccccc3-c3c(n(C)c4ccccc34)C(=O)N([C@H](C)CO)C[C@@H]2C)cc1`, the “activity change, negative = cytotoxicity” value is -6.32% [at 21 µM] (inactive).
As for `Cc1ccccc1S(=O)(=O)N(C)C[C@@H]1OCc2ccccc2-c2c(n(C)c3ccccc23)C(=O)N([C@@H](C)CO)C[C@@H]1C`, the “activity change, negative = cytotoxicity” value is -1.58% (inactive).
As to `COCC(=O)N1CC2(C1)CN(Cc1ccccc1F)[C@H](CO)c1[nH]c3cc(OC)ccc3c12`, the “activity change, negative = cytotoxicity” value was 12.4% (inactive).
Take `CN(C)CC(=O)Nc1ccc2c(c1)[C@@H]1C[C@H](CC(=O)N3CCOCC3)O[C@@H](CO)[C@@H]1O2`: the “activity change, negative = cytotoxicity” value was -0.683% (inactive).
As for `N#Cc1ccc(-c2ccc([C@@H]3[C@@H]4CN(S(=O)(=O)Cc5ccccc5)C[C@H]3N4)cc2)cc1`, the “activity change, negative = cytotoxicity” value is -19.3% (inactive).
In the case of `N#Cc1ccc(-c2ccc([C@@H]3[C@@H]4CN(Cc5cocn5)C[C@H]3N4)cc2)cc1` it was -18.2% [at 21 µM] (inactive); in that of `N#Cc1ccc(-c2ccc([C@@H]3[C@@H](CO)N4C(=O)CN(C(=O)C5CCC5)C[C@@H]34)cc2)cc1`, 10.7% (inactive); in that of `CCCC#Cc1ccc2c(c1)O[C@H](CN(C)C(=O)c1ccccc1F)[C@@H](C)CN([C@H](C)CO)S2(=O)=O`, 16% (inactive).
Take `C/C=C/c1ccc2c(c1)[C@@H]1[C@@H](CCN1S(=O)(=O)c1ccccc1C)[C@H](CO)N2`: the “activity change, negative = cytotoxicity” value was 0.386% (inactive).
On to `COc1cccc(CNC(=O)c2cc3c(c(-c4cccc(-c5ccncc5)c4)n2)[C@@H](CCO)N([S@](=O)C(C)(C)C)C3)c1`, for which the “activity change, negative = cytotoxicity” value was -14.9% (inactive).
With `C[C@H]1CN([C@@H](C)CO)S(=O)(=O)c2ccc(C#Cc3ccccc3F)cc2O[C@H]1CN(C)C(=O)c1ccc2c(c1)OCO2`, the “activity change, negative = cytotoxicity” value is 26.1% (inactive).
Turning to `CCCNC(=O)c1cc2c(c(-c3cccc(-c4cc5ccccc5o4)c3)n1)[C@H](CCO)N(C(=O)NC(C)C)C2`, the “activity change, negative = cytotoxicity” value was 26.5% (inactive).
For `O=C(c1ccccc1F)N1CC(=O)N2[C@H](C1)[C@@H](c1ccc(-c3ccc(F)cc3)cc1)[C@@H]2CO`, the “activity change, negative = cytotoxicity” value was -5.85% (inactive).
Turning to `C/C=C/c1ccc([C@H]2[C@@H](CO)N(CC3CCCC3)C23CN(C(=O)CC2CC2)C3)cc1`, the “activity change, negative = cytotoxicity” value was -13.4% (inactive).
Regarding `Cc1ccccc1S(=O)(=O)N1C[C@@H]2N[C@H](C1)C2c1ccc(-c2ccc(C#N)cc2)cc1` (stereo not given in full), the “activity change, negative = cytotoxicity” value is -10.4% (inactive).
As for `COc1ccccc1CN1C[C@@H]2N[C@H](C1)C2c1ccc(-c2ccncc2)cc1` (stereo not given in full), the “activity change, negative = cytotoxicity” value was -9.04% [at 21 µM] (inactive).
In the case of `COc1cccc(CN2[C@@H]3CNC[C@H]2[C@H]3c2ccc(-c3ccccc3OC)cc2)c1` it was -3.18% (inactive).
As to `COc1ccccc1-c1ccc([C@@H]2[C@@H](C#N)N[C@@H]2CO)cc1`, the “activity change, negative = cytotoxicity” value is 1.31% (inactive).
Regarding `CCCC(=O)N1CCC2(CC1)CN(Cc1cccnc1)[C@@H](CO)c1[nH]c3cc(OC)ccc3c12`, the “activity change, negative = cytotoxicity” value is 19.9% (inactive).
In the case of `CCC(=O)N1CC2(C1)CN(S(=O)(=O)c1ccccc1)[C@@H](CO)c1[nH]c3cc(OC)ccc3c12`, the “activity change, negative = cytotoxicity” value is 23.6% (inactive).
With `CS(=O)(=O)N1[C@H](C#N)[C@H](c2ccccc2-c2ccc(F)cc2)[C@H]1CO`, the “activity change, negative = cytotoxicity” value is 0.806% [at 21 µM] (inactive).
As to `COc1ccc(S(=O)(=O)Nc2ccc3c(c2)CC(=O)N([C@H](C)CO)C[C@H](C)[C@H](CN(C)S(=O)(=O)c2ccc(C)cc2)O3)cc1`, the “activity change, negative = cytotoxicity” value is 5.57% (inactive).
Turning to `N#C[C@@H]1[C@H](c2ccccc2C2=CCCCC2)[C@@H](CO)N1C(=O)c1cccc(F)c1`, the “activity change, negative = cytotoxicity” value is -10.4% [at 21 µM] (inactive).
With `COc1cccc(-c2ccc(C3[C@@H]4CN(C(=O)C5CC5)C[C@H]3N4)cc2)c1` (stereo not given in full), the “activity change, negative = cytotoxicity” value is -2.61% (inactive).
With `COc1ccc(-c2ccc(C3[C@H]4CNC[C@@H]3N4C(=O)Nc3ccc(C(F)(F)F)cc3)cc2)cc1` (stereo not given in full), the “activity change, negative = cytotoxicity” value is 7.31% (inactive).
For the compound `O=C(Nc1ccc(C(F)(F)F)cc1)N1C[C@@H]2N[C@H](C1)C2c1ccc(-c2cccnc2)cc1` (stereo not given in full), the “activity change, negative = cytotoxicity” value is 23.2% (inactive).
Consider `O=C(c1cnccn1)N1CC(=O)N2[C@@H](CO)[C@@H](c3ccc(C#CCc4ccccc4)cc3)[C@@H]2C1`, for which the “activity change, negative = cytotoxicity” value was 5.35% (inactive).
For the compound `CCC(=O)N1CC2(C1)CN(Cc1cc(F)ccc1F)[C@H](CO)c1[nH]c3cc(OC)ccc3c12`, the “activity change, negative = cytotoxicity” value is -5.03% (inactive).
With `CC(C)(C)[S@@](=O)N1Cc2cc(C(=O)N3CCc4ccccc4C3)nc(-c3cccc(-c4ccncc4)c3)c2[C@H]1CCO`, the “activity change, negative = cytotoxicity” value was 14% (inactive).
For `C[C@H]1CN([C@@H](C)CO)C(=O)CCCn2nncc2CO[C@H]1CN(C)C(=O)Nc1ccc(N2CCCCC2)cc1`, the “activity change, negative = cytotoxicity” value is 4.08% (inactive).
`C[C@@H]1CN([C@H](C)CO)C(=O)c2cc(/C=C/c3ccccc3)cnc2O[C@H]1CN(C)C(=O)NC1CCCCC1`: the “activity change, negative = cytotoxicity” value is -16.2% (inactive).
For `CN(C)CC#Cc1ccc([C@@H]2[C@H](CO)N3C(=O)CN(C(=O)Cc4cccnc4)C[C@@H]23)cc1`, the “activity change, negative = cytotoxicity” value was -5.53% (inactive).
Turning to `COCC(=O)Nc1ccc2c(c1)C(=O)N(C)C[C@H](OC)[C@H](C)CN(Cc1cccc(F)c1)[C@@H](C)CO2`, the “activity change, negative = cytotoxicity” value is 6.07% (inactive).
With `C[C@@H]1CN([C@H](C)CO)C(=O)c2cccc(NC(=O)c3nc4ccccc4s3)c2O[C@H]1CN(C)C(=O)Nc1ccc(C(F)(F)F)cc1`, the “activity change, negative = cytotoxicity” value was 24.7% (inactive).
As to `CCCNC(=O)N1CCC2(CC1)CN(Cc1ccc(F)cc1)[C@@H](CO)c1[nH]c3cc(OC)ccc3c12`, the “activity change, negative = cytotoxicity” value was 12% (inactive).
Consider `CO[C@@H]1CN(C)C(=O)c2ccc(NC(=O)c3nc4ccccc4s3)cc2OC[C@@H](C)N(Cc2ccccc2)C[C@H]1C`, for which the “activity change, negative = cytotoxicity” value is 19.9% (inactive).
In the case of `COc1cc(CN2[C@@H]3CNC[C@H]2C3c2ccc(-c3ccccc3)cc2)cc(OC)c1` (stereo not given in full) it was -27.9% [at 21 µM] (inactive).
`COc1ccc(-c2ccc(C3[C@H]4CNC[C@@H]3N4S(=O)(=O)c3cccc(OC)c3)cc2)cc1` (stereo not given in full): the “activity change, negative = cytotoxicity” value is 5.57% (inactive).
Turning to `CCC(=O)N1CC2(C1)CN(Cc1cccc(Cl)c1)[C@H](CO)c1[nH]c3cc(OC)ccc3c12`, the “activity change, negative = cytotoxicity” value is -13% (inactive).
On to `C[C@@H]1CN([C@H](C)CO)C(=O)c2cccc(NS(=O)(=O)c3cccs3)c2O[C@H]1CN(C)Cc1ccc(C(F)(F)F)cc1`, for which the “activity change, negative = cytotoxicity” value was 0.28% (inactive).
Take `COc1ccc(C#Cc2ccc3c(c2)O[C@H](CN(C)C(=O)Nc2cccc(OC)c2)[C@H](C)CN([C@@H](C)CO)S3(=O)=O)cc1`: the “activity change, negative = cytotoxicity” value was 4.51% (inactive).
Consider `CC(C)(C)[S@](=O)N1Cc2cc(C(=O)NC3CCC3)nc(-c3cccc(Br)c3)c2[C@@H]1CCO`, for which the “activity change, negative = cytotoxicity” value was 15.7% (inactive).
As for `COc1ccc(S(=O)(=O)N(C)C[C@@H]2OCc3ccccc3-c3c(n(C)c4ccccc34)C(=O)N([C@@H](C)CO)C[C@@H]2C)cc1`, the figure is 3.28% (inactive); as for `COc1ccc2c3c(n(C)c2c1)[C@H](CO)N(C(=O)c1cccc(F)c1)CC31CN(C(=O)c2cccc(F)c2)C1`, 38.5% (inactive).
For `CO[C@@H]1CN(C)C(=O)c2ccc(NC(=O)c3cc(C)on3)cc2OC[C@@H](C)N(S(=O)(=O)c2cccc(C)c2)C[C@H]1C`, the “activity change, negative = cytotoxicity” value is -12.2% (inactive).
On to `CCC(=O)N1CCC2(CC1)CN(Cc1cccc(OC)c1)[C@@H](CO)c1[nH]c3cc(OC)ccc3c12`, for which the “activity change, negative = cytotoxicity” value is -21.1% (inactive).
Turning to `C[C@@H]1CN([C@H](C)CO)C(=O)c2c(c3ccccc3n2C)-c2ccccc2CO[C@@H]1CN(C)C(=O)c1cc(Cl)cc(Cl)c1`, the “activity change, negative = cytotoxicity” value is 1.08% (inactive).
Turning to `COc1ccc(CN2C[C@H](C)[C@@H](OC)CN(C)C(=O)c3cc(NC(=O)c4nc5ccccc5s4)ccc3OC[C@@H]2C)cc1`, the “activity change, negative = cytotoxicity” value was -2.87% (inactive).
For the compound `CCCNC(=O)Nc1ccc2c(c1)C(=O)N(C)C[C@H](OC)[C@@H](C)CN(C(=O)C1CCOCC1)[C@@H](C)CO2`, the “activity change, negative = cytotoxicity” value was 0.908% (inactive).
With `C/C=C/c1ccc2c(c1)[C@H]1[C@H](CCN1S(=O)(=O)c1cccc(F)c1)[C@@H](CO)N2`, the “activity change, negative = cytotoxicity” value was -18.7% (inactive).
Take `C/C=C/c1ccc(C2[C@H]3CNC[C@@H]2N3Cc2cc(F)ccc2F)cc1` (stereo not given in full): the “activity change, negative = cytotoxicity” value is -9.53% (inactive).
As for `C[C@@H]1CN([C@@H](C)CO)S(=O)(=O)c2ccc(/C=C/c3ccccc3)cc2O[C@H]1CN(C)C(=O)c1ccc2c(c1)OCO2`, the figure is -5.77% (inactive); as for `C/C=C/c1ccc2c(c1)[C@H]1[C@H](CCN1C(=O)c1ccc3c(c1)OCO3)[C@H](CO)N2`, 17.9% (inactive).
In the case of `C[C@@H]1CN([C@@H](C)CO)C(=O)c2cc(NC(=O)Nc3ccccc3)ccc2O[C@@H]1CN(C)C(=O)Nc1cccc2ccccc12` it was 0.484% (inactive); in that of `COc1ccc2c3c([nH]c2c1)[C@@H](CO)N(Cc1ccccc1Cl)CC31CCN(C(=O)C2CC2)CC1`, 5.31% (inactive).
As for `CCC(=O)N1CC2(C1)CN(Cc1ccc(Cl)cc1)[C@@H](CO)c1[nH]c3cc(OC)ccc3c12`, the “activity change, negative = cytotoxicity” value is -17.8% (inactive).
As for `C/C=C/c1ccc2c(c1)[C@H]1[C@H](CCN1S(=O)(=O)c1ccccc1C)[C@@H](CO)N2`, the figure is 2.08% (inactive); as for `CO[C@@H]1CN(C)C(=O)c2cc(NC(C)=O)ccc2OC[C@@H](C)N(C(=O)Cc2cccnc2)C[C@H]1C`, -3.07% (inactive); as for `O=C(C[C@H]1C[C@@H]2c3cc(NC(=O)Nc4ccccc4)ccc3O[C@@H]2[C@H](CO)O1)NCc1ccccc1`, -19.7% (inactive).
In the case of `CCCN1[C@H](CO)[C@H](c2ccc(C3=CCCC3)cc2)[C@H]1CN(C(C)=O)C1CCCC1`, the “activity change, negative = cytotoxicity” value was 4.65% (inactive).
As for `CCC(=O)N1[C@H](CO)[C@H](c2ccccc2)[C@@H]1CN(CC)C(=O)c1cccc(F)c1`, the figure is 6.38% (inactive); as for `CN(C)CC(=O)N1[C@H](CO)[C@H](c2ccc(-c3cccc(C(=O)N(C)C)c3)cc2)[C@@H]1C#N`, 9.58% (inactive).
As for `C[C@@H]1CN([C@H](C)CO)S(=O)(=O)c2ccc(C3=CCCCC3)cc2O[C@H]1CN(C)C(=O)Cc1ccncc1`, the “activity change, negative = cytotoxicity” value is 18% (inactive).

(Values after PubChem BioAssay AID1159577 (Broad Institute, 2015).)
